Here are results for 40 molecules from PubChem BioAssay.

Results filed as inconclusive are left out. Activity calls are given as the source filed them.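 The calls were made as follows, unless noted: active = viability at or below 27.92% in each of two runs, the all-compound median minus 4 SD; inconclusive = no clear call, values can overlap the other calls; inactive = the rest.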

The first assay in a line: growth suppression of beta-catenin knockout HCT116, pilot screen, human colon tumor cells (AID 823;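 active = cell viability at or below a set limit in both duplicate runs, the limit being the all-compound median minus 4 SD, cut at about 23% in these data, passing the limit was not always enough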;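 also: 0% = wells killed by 20 µM Hyamine and 100% = untreated DMSO cell wells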). As to conditions: CellTiter-Glo, 60 h, at 10 µM, hits give low values. (In general: ATP-based viability assays read luminescence as a measure of living cells.)
By viability is commonly meant a read-out of living cells in per cent, often relative to untreated cells. On to `Cc1cc(Nc2ccc(F)cc2C)n2ncnc2n1`, for which the viability is 108% (inactive). Consider `COc1ccccc1CNC(=O)CS(=O)Cc1nc(-c2ccccc2C)oc1C` (stereo unspecified), for which the viability was 101% (inactive).

For `Cc1nc2sc(C(c3ccccc3)N3CCN(CCO)CC3)c(O)n2n1` (stereo unspecified), the viability is 106% (inactive). Still for that read-out and setting: then `CC1(C)Cc2c(C#N)c(NCCCO)nc(-c3ccccc3)c2CO1`, with 88% (inactive); and `CN1CCc2c(sc(NC(=O)c3ccc(S(=O)(=O)N4CCOCC4)cc3)c2C(N)=O)C1`, with 111% (inactive); and `COc1ccc(C)c(S(=O)(=O)Nc2ccc(OCC(=O)O)cc2)c1`, with 99% (inactive).

Another assay in a line: growth suppression of PTEN-deleted HCT116, pilot screen, cell-based, HCT116 clonal line, CellTiter-Glo (AID 824).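 Also: 0% = 20 µM Hyamine control and 100% = vehicle cell control.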 The following applies: 60 h, at 10 µM, hits give low values.
Regarding `Cn1c2ccc(CC(=O)O)cc2c2cc(CC(=O)O)ccc21`, the viability is 89.7% (inactive).

Turning to `CS(=O)(=O)N1CCN(c2nc(-c3ccccc3)cs2)CC1`, the viability was 94.4% (inactive). On the same count and under the same terms, the value for `CCOc1cc(CN2CCSCC2)ccc1O` was 101% (inactive); that for `Cc1cc(C)cc(OCC(O)CN2C(=O)NC(C)(C)C2=O)c1` (stereo unspecified) was 103% (inactive); that for `O=C(NC1CCCCCCC1)c1ccc(CNc2c(N3CCOCC3)c(=O)c2=O)cc1` was 95.6% (inactive). On the same count and under the same terms, the value for `COC(=O)C1=C(O)CSC1=Nc1cccc(C(F)(F)F)c1` was 96.3% (inactive); that for `COc1cccc(C2c3c(oc4cc(C)c(C)cc4c3=O)C(=O)N2CCCN(C)C)c1` (stereo unspecified) was 94.6% (inactive); that for `CCOC(=O)c1ccc(NC(=O)NCCN2CCCCC2)cc1` was 100% (inactive). For the molecule `COc1ccc(-c2nnc3ccc(SCC(=O)N4CCCC4)nn23)cc1`, the viability is 99.5% (inactive). On the same count and under the same terms, the value for `CC(=O)c1cc(F)c(N2CCN(CCC#N)CC2)cc1C` was 81.3% (inactive). Turning to `COc1ccc(-n2c(Cn3c(=O)sc4ccccc43)nnc2SCC(=O)N2CCOCC2)cc1`, the viability was 97% (inactive). Still for that read-out and setting: the value for `CCOC(=O)c1c(NC(=O)c2cc(C3CC3)on2)sc2c1CCCC2` was 97.5% (inactive); that for `CCOc1ccccc1C(=O)Nc1nnc(C(C)C)s1` was 91.5% (inactive); that for `COc1ccccc1N1CCN(C(=O)CCCC2=NS(=O)(=O)c3ccccc3N2)CC1` was 92.4% (inactive). On the same count and under the same terms, then `O=C(O)CC1C(=O)NCCN1Cc1ccc(F)c(F)c1` (stereo unspecified), with 88.2% (inactive); and `CCc1ccccc1S(=O)(=O)Cc1ccc(C(=O)NC(C)C)o1`, with 97.6% (inactive); and `Cc1cc(Nc2ccc(Br)c(C)c2)n2nc(C)nc2n1`, with 84.9% (inactive). With `O=C(O)CCc1ccc(-c2cccs2)n1NC(=O)c1ccc(Cl)cc1`, the viability was 93.9% (inactive). On the same count and under the same terms, then `CCC(=O)N1CC2(C)CN(C(=O)CC)CC(C)(C1)C2`, with 97% (inactive); and `O=C(Cc1cc(=O)[nH]c(=O)[nH]1)N1CCN(C(=O)c2ccco2)CC1`, with 95.6% (inactive); and `CCCCc1ccc(Nc2ncnc3nc[nH]c23)cc1`, with 94% (inactive).

Consider `O=C1c2ccccc2C(O)N1c1ccc(Cl)cc1` (stereo unspecified), for which the viability was 95.5% (inactive).

`CN(C)c1ccc(C2N3CC4(C)CN2CC(C)(C3)C4O)cc1` (stereo unspecified): the viability was 99% (inactive). On the same count and under the same terms, then `COc1cc2c(c(O)c1OC)C(=O)C(OC)CCC2` (stereo unspecified), with 93.7% (inactive); and `CCCC(=O)NCCCc1nc2ccccc2[nH]1`, with 100% (inactive).

Regarding `COc1cc(OC)cc(OCC(O)Cn2cnc3cc(C)c(C)cc32)c1` (stereo unspecified), the viability was 80.3% (inactive). Still for that read-out and setting: then `CCCc1cc(C(=O)NCc2ccc(OC)cc2)no1`, with 99.3% (inactive); and `O=C(NCCCN1CCCC1=O)c1ccccc1NS(=O)(=O)c1ccc(F)cc1`, with 94.1% (inactive). With `CCc1nnc(NC(=O)c2ccc(S(=O)(=O)N3CCOCC3)cc2)s1`, the viability was 94.6% (inactive). With `COc1cccc(C(c2sc3ncnn3c2O)N2CCc3ccccc3C2)c1` (stereo unspecified), the viability is 93.2% (inactive). On to `COc1cccc(-n2c(Cc3cc(=O)[nH]c(=O)[nH]3)nnc2SCC(=O)N2CCCCCC2)c1`, for which the viability is 98.5% (inactive). Turning to `Cn1c(CSc2nc3ccccc3s2)n[nH]c1=S`, the viability is 94.6% (inactive). Take `O=C(CN1CCOCC1)Nc1cc(Cl)ccc1Cl`: the viability was 101% (inactive). Same read-out and setting: then `CC(=O)N1CCc2c(sc(NC(=O)CN3C(=O)CCC3=O)c2C(N)=O)C1`, with 99.3% (inactive); and `Cc1cc(Nc2ccc(F)cc2C)n2ncnc2n1`, with 101% (inactive). The same measure, in the same setting: the value for `COc1ccccc1CNC(=O)CS(=O)Cc1nc(-c2ccccc2C)oc1C` (stereo unspecified) was 93.4% (inactive). In the case of `Cc1nc2sc(C(c3ccccc3)N3CCN(CCO)CC3)c(O)n2n1` (stereo unspecified), the viability is 98.6% (inactive). Same read-out and setting: then `CC1(C)Cc2c(C#N)c(NCCCO)nc(-c3ccccc3)c2CO1`, with 85.3% (inactive); and `CN1CCc2c(sc(NC(=O)c3ccc(S(=O)(=O)N4CCOCC4)cc3)c2C(N)=O)C1`, with 103% (inactive). The same measure, in the same setting: the value for `COc1ccc(C)c(S(=O)(=O)Nc2ccc(OCC(=O)O)cc2)c1` was 102% (inactive).
